High-throughput results deposited in PubChem BioAssay by National Center for Advancing Translational Sciences (NCATS).
A selection: hits, their analogues and other compounds. The true share with any hit is near 4.7%.
D1 antag: human D1 dopamine receptor antagonism; activity change, negative = inhibition, % at 10 µM; AID 504652; HEK293 TREx D1 cells, calcium flux, dopamine EC80; active compounds read low; P21728; 3.2% of 360,000 active; in the data active = activity change below about -30%; also: % is scaled to controls: 0 for no effect and ±100 for the full control effect
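Compound effects on dopamine-evoked calcium signalling were measured in tetracycline-induced HEK293 Trex D1 cells. Dopamine at EC80 followed a 180 s compound pre-read, and fluorescence was tracked kinetically for 180 s more.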
TRHR enhancer: allosteric enhancers of human TRH receptor; TRHR cells, fluo-8 calcium fluorescence, EC20 TRH enhancement; 0.66% of 360,000 active; P34981; enhancement, % at 2 µM; in the data active = enhancement above about 30%; also: 0% is about no effect
Target sequence (P34981 whole entry, looked up): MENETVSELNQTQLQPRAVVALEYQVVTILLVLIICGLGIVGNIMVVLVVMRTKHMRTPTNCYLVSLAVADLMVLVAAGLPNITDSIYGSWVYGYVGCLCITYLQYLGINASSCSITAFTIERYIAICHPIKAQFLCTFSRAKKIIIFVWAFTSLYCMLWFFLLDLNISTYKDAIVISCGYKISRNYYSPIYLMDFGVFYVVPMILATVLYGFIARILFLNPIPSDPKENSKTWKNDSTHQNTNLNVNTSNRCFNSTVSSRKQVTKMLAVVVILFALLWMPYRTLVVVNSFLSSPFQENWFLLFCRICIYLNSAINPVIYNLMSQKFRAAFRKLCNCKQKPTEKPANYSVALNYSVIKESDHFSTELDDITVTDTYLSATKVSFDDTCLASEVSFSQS
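Enhancer read-out: after compound pinning and an initial kinetic agonist-mode read, an EC20 of TRH (10 nM final) was injected and fluo-8 calcium signal (Ex 480/Em 530) followed at 1 s/cycle for 100 cycles in TRHR-expressing cells.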
TRHR agonist: activates the human TRH receptor; AID 493084; 0.18% of 360,000 active; TRHR cells, calcium flux fluo-8, FDSS agonist mode; activation, % at 2 µM; also: 0% is about no effect
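TRHR-expressing cells loaded with fluo-8 calcium dye; 23 nL library compound pin-transferred, kinetic FDSS fluorescence (Ex 480/Em 530) recorded about 180 s for agonist-induced calcium release, before a 10 nM TRH EC20 addition for potentiator mode.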
D1 agonist: agonists of human D1 dopamine receptor. 1% of 360,000 active. activation, % at 2 µM. HEK293 T-REx D1 cells, calcium flux, agonist mode. AID 504660; also: 0% is about no effect
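Agonism was scored from calcium flux recorded over 180 s (1 read/s) after pintool compound addition, following a 10-cycle baseline. Cells were inducible force-coupled HEK293 TREx D1, plated overnight at 30 C and loaded with no-wash calcium dye.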
D1 potentiator: enhances dopamine response at the human D1 receptor | 0.036% of 360,000 active | P21728 | potentiation, % at 10 µM | HEK293 TREx D1 cells, calcium flux, dopamine EC20 potentiation; in the data active = potentiation above about 30%; also: 0% is about no effect
The depositor's hits bear a star; / = no result shown; ! = not active in a repeat. Rule as the data show it, unless noted: active = activation above about 30%; inactive = the rest.

SMILES	D1 antag	TRHR enhancer	TRHR agonist	D1 agonist	D1 potentiator
CCOC(=O)Cc1cc(-c2ccccc2)nc2ccc3ccccc3c12	-36*	0	4	10	-12
COC(=O)c1c(-c2cccs2)csc1NC(=O)COc1ccc(C(C)C)cc1	-4	-3	1	8	0
Cc1ccc2nc(NCCCN3CCOCC3)c(C=NCCCN3CCOCC3)c(=O)n2c1	11	32*	0	1	-8
C=CCN1C(=O)C2(NC(=O)c3ccccc3N2)c2ccccc21 (configuration not stated)	8	20	1	1	-1
O=C(CN1CCCCCCC1)N/N=C/c1ccccc1F	-39*	4	-1	-1	-5
Cc1cccc[n+]1CC(=O)N1c2ccccc2Sc2ccccc21	-25	31*	-2	1	-6
S=C(NCC1CCCO1)Nc1cccc(Cl)c1 (configuration not stated)	-25	-2	0	0	-4
CCc1ccccc1NC(=O)c1noc2c1CC(C(C)(C)C)CC2 (configuration not stated)	4	6	0	0	1
CCS(=O)(=O)N1CCC(C(=O)NCC2CCCO2)CC1 (configuration not stated)	-36*	1	1	2	0
O=C(Cn1nc(-c2ccc(Cl)cc2)ccc1=O)N1CCN(c2ccccc2)CC1	5	32*	1	0	10
CCC(=O)C1=C(c2cccc(OC)c2)N(C(=O)CC)n2c(nnc2C2CCCCC2)S1	/	4	0	3	1
O=C(COc1ccc(F)cc1)N(Cc1ccc(Cl)cc1)C1CCS(=O)(=O)C1 (configuration not stated)	-27	6	1	3	1
CC(C)c1cc(-c2nc(-c3ccc(Cl)cc3)no2)n[nH]1	-38*	1	1	1	-5
CN(C)c1ccc(C(=O)NN2C(=O)c3ccccc3C2=O)cc1	-32*	0	0	0	-4
COc1cccc(-c2c(C(=O)N/N=C(\C)c3ccco3)nnn2-c2nonc2N)c1	34	20	5	47*	2
O=C(CCCCn1c(=O)c2ccccc2n(CC(=O)NC2CCCC2)c1=O)NC1CCCC1	-39*	-1	1	0	-1
COc1ccc(N2CC(C(=O)Nc3c4c(nn3-c3ccccc3)CS(=O)(=O)C4)CC2=O)cc1 (configuration not stated)	-52*	-3	0	1	-7
CCN(CC)S(=O)(=O)c1ccc2c(c1)N(CC(=O)Nc1ccc(Cl)cc1)C(=O)C1CCCN21 (configuration not stated)	5	-1	1	0	-5
O=C(Cn1c(SCCOc2ccccc2Cl)nc2ccccc21)N1CCCCC1	0	21	0	10	-1
O=C(Nc1c(-c2ccccc2)nc2ccccn12)c1ccccc1F	-75*!	-10	-1	2	-4
COc1ccc(OC)c(CNc2ccc3c(c2)CCC3)c1	6	35*	0	6	0
COc1cc(OC)cc(-c2nc3nc(C)c(CCC(=O)Nc4ccc(C)cc4C)c(C)n3n2)c1	3	3	0	1	1
Cc1ccc(CN2C(=O)N/C(=C\c3ccc(N4CCOCC4)cc3)C2=O)cc1	-2	-3	0	2	-6
CCOc1ccc2nc(SCC(=O)Nc3nonc3C)[nH]c2c1	-35*	0	-1	1	-4
O=C(CSc1nc2c([nH]c3ccccc32)c(=O)n1-c1ccc(F)cc1)NCc1ccc(F)cc1	1	-8	-1	4	-4
SMILES	D1 antag	TRHR enhancer	TRHR agonist	D1 agonist	D1 potentiator
CN(Cc1ccccc1)C(=O)c1nc2ccccn2c1CN1CCc2sccc2C1	-33*	-6	-1	3	-4
O=C(c1cccs1)c1cn(CCOc2ccccc2F)c2ccccc12	-11	6	0	14	-2
COc1ccc(N(CC(C)C)S(=O)(=O)c2nnc(NC(=O)c3cccs3)s2)cc1	-26	12	0	15	-1
c1ccc(C2=NN(c3ccccc3)CC2)cc1	-3	-1	1	4	-1
CN1CCN(C(=O)C2=C[C@@H](c3ccccc3)C[C@@H](OCCCCO)O2)CC1	-3	-1	0	-2	-4
CCCn1c(=O)c(C(=O)NNC(=O)Cc2ccccc2)c(O)c2ccccc21	-5	33*	0	6	-6
COC(=O)c1cc(NC(=O)c2cccc(Cl)c2)c(=O)oc1/C=C/Nc1cc(C)cc(C)c1	-34*	-3	38*	102*	2
Cc1nc2c(-c3ccccc3)c(C)nn2c(C)c1CCC(=O)NCc1ccccc1	-26	-4	0	0	-6
